Hits are enriched below; roughly 2.4% of the tested compounds scored in any of these assays.
AmpC inh det = blocks E. coli AmpC beta-lactamase in presence of detergent; P00811; purified AmpC, nitrocefin hydrolysis with detergent; Potency, µM (series often up to 28.7 µM), for inactives: top-dose activity change, negative = inhibition; 71,000 tested, 0.09% active; AID 584; active = well fitted curve in the direction sought with a large enough effect; inconclusive = small, poorly fitted or top-dose-only effect; also: % is scaled to controls: 0 for no effect and ±100 for the full control effect
Target sequence (P00811 whole entry, looked up): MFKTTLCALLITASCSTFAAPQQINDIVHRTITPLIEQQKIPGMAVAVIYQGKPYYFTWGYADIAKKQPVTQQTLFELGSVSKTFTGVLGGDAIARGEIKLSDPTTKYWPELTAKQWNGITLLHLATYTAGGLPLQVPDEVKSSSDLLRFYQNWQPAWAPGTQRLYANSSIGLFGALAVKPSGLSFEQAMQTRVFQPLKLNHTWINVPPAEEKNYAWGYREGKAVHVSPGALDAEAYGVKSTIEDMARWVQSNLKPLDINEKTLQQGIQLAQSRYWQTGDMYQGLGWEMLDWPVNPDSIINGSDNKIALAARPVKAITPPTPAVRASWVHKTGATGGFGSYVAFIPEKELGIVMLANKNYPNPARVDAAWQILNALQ
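E. coli AmpC (5.3 nM) in 20 mM phosphate pH 7.0 with 0.01% Triton X-100, preincubated 15 min RT with compound; nitrocefin (2 uL of 800 uM stock) hydrolysis followed by 480 nm absorbance every 20 s over 4 min.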
Anthrax LT inh = anthrax lethal toxin internalization inhibition; Cells, anthrax lethal toxin internalization, FRET ratio (460/530); Potency, µM (doses to about 40 µM), without a hit: top-dose activity change, negative = inhibition, most hits filed as inhibitors; 70,000 tested, 0.67% active; AID 912; also: % is scaled to controls: 0 for no effect and ±100 for the full control effect; nearly all actives have a fitted effect of over 50% in size
SmPrx2 inh = inhibitors of Schistosoma mansoni peroxiredoxin 2. S. mansoni Prx2 activity coupled to TGR/GSH (TGR is thioredoxin glutathione reductase), NADPH fluorescence loss, qHTS. Potency, µM. 65,000 tested, 0.07% active. AID 448
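Prx2 activity was followed as the loss of NADPH fluorescence (ex 365/em 450 nm), read every 30 sec for 8 min after H2O2 start. The enzyme mix (50 nM Prx2, 25 nM TGR, GSH, NADPH; pH 7.4 phosphate buffer) was incubated with compound for 15 min at room temperature first.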
AmpC inh no det = blocks E. coli AmpC beta-lactamase in absence of detergent; 71,000 tested, 1.8% active; P00811; AmpC nitrocefin hydrolysis, absorbance 480 nm, no detergent; Potency, µM (titrated, usually from 28.7 µM), without a hit: top-dose activity change, negative = inhibition; also: % of control where 0% means no effect
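Enzyme, pH 7.0 phosphate. Compound titrations were pre-incubated with AmpC for 15 min at room temperature before nitrocefin (stock 800 uM) addition; product formation was recorded at 480 nm every 20 s for 4 min.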
An asterisk follows results filed as active; ? = inconclusive; nt = not tested or not shown; [ ] = another dose, or the depositor's remark. Unless noted, calls follow the shape of the full dose curve. Potency is read from the fitted curve at half-maximal effect.

SMILES	AmpC inh det	Anthrax LT inh	SmPrx2 inh	AmpC inh no det
CS(=O)(=O)N1CCC(C(=O)N2CCC(Cc3ccccc3)CC2)CC1	?	3%	>57	13µM*
CCC(=O)N1CCN(c2ccc(NC(=O)c3cc4ccccc4o3)cc2Cl)CC1	-5%	10µM*	>57	109%
CCn1c2ccccc2c2nnc(SCN3C(=O)c4ccccc4C3=O)nc21	-3%	-16%	nt	-2%
COc1ccc(NC(=O)Cn2nnc(-c3ccccc3NC(=O)c3ccco3)n2)cc1	9%	-1%	>57	13µM*
Cc1ccccc1-c1ccc2ncnc(N(C)C)c2c1	6%	-18%	>57	77%
Cc1ccc(-c2nn3c(C)nnc3s2)cc1NC(=O)COc1ccc(Cl)cc1	13%	-11%	>57	17%
CC(=O)N(C[C@@H](O)CO)c1c(I)c(C(=O)NC[C@@H](O)CO)c(I)c(C(=O)NC[C@@H](O)CO)c1I	-2%[12.8 µM]	-3%[3.58 µM]	>57	0%[12.8 µM]
CN(C)c1ncc2nc(-c3ccc(Cl)cc3)c(=O)n(C3CC3)c2n1	2%	?	>57	-1%
CCCn1c(Nc2nc3ccccc3n2C)nc2ccccc21	-4%	6.3µM*	>57	-13%
CCn1c(SCC#N)nc2c(c1=O)C1(CCCC1)Cc1ccccc1-2	18%	10µM*	>57	8%
COc1ccccc1-c1ccc2ncnc(NCCN3CCOCC3)c2c1	13%	?	>57	89%
O=C(O)C(O)(c1ccc(-c2ccccc2)cc1)c1ccc(-c2ccccc2)cc1	-9%[5.75 µM]	?	>57	-1%[5.75 µM]
CCn1c2ccccc2c2cc(NC(=O)CSc3nnnn3-c3ccccc3)ccc21	1%	nt	>57	10µM*
O=c1cc(-c2ccccc2)oc2cc(O)c(O)c(O)c12	-4%	1.3µM*	>57	7.9µM*
Cc1ccc(S(=O)(=O)Nc2ccccc2C=O)cc1	-9%[5.75 µM]	-6%[8 µM]	>57	2%[5.75 µM]
COCc1nnc(NS(=O)(=O)c2ccc(C)cc2)s1	15%	-6%	>57	-10%
O=C(NCc1cccnc1)C1c2ccccc2C(=O)N1C1CCCC1 (stereo unspecified)	14%	-5%	>57	4µM*[single pt active]
COc1ncc2nc(-c3ccccc3)c(=O)n(C)c2n1	0%	-10%	>57	20%
COC(=O)c1ccc(C(NC(=O)OCc2ccccc2)/C(=C/[C@@H](C)C(=O)NCCF)c2cccnc2)cc1 (stereo partly specified)	18%	-14%	nt	111%
N=C1Sc2ccccc2C2=NCCCN12	-1%	0.025µM*	>57	-13%
COc1ccc(C2C(C(C)=O)=C(O)C(=O)N2CCO)c(OC)c1 (stereo unspecified)	-3%	-21%	>57	-3%
Cn1c(C(=O)NC2CC2)cc2c(=O)n(C)c3ccccc3c21	9%	3%	>57	4µM*[single pt active]
COc1cccc(Cn2nnc(C(=O)Nc3ccc(C)cc3)c2N)c1	12%	1%	>57	4µM*[single pt active]
CCOc1ccc(-n2c(Cc3cc(=O)[nH]c(=O)[nH]3)nnc2SC(C)C(=O)OC)cc1 (stereo unspecified)	10%	-8%	>57	24%
COc1cc(OC)c(C2CC(=O)N3CN(c4ccccc4)CSC3=C2C#N)cc1OC (stereo unspecified)	1%	?	>57	57%
SMILES	AmpC inh det	Anthrax LT inh	SmPrx2 inh	AmpC inh no det
CN1CCCC[C@@H]1CCN1c2ccccc2Sc2ccc(S(C)=O)cc21 (stereo partly specified)	-2%[5.75 µM]	-1%[8 µM]	>57	-2%[5.75 µM]
O=C(CSc1nnc(Cc2cc(=O)[nH]c(=O)[nH]2)n1-c1ccccc1)N1CCCCC1	11%	-2%	>57	3.2µM*[single pt active]
Cc1ccc(-c2nc(CS(=O)CC(=O)NCc3ccccn3)c(C)o2)cc1 (stereo unspecified)	12%	-9%	>57	4µM*[single pt active]
COC(=O)[C@@]1(Cc2ccccc2)[C@H]2c3cc(C(=O)N4CCCC4)n(CC4CC4)c3C[C@H]2CN1C(=O)c1ccccc1	0%	-14%	>57	162%
O=c1c(-c2ccccc2)nc2cnc(N3CCNCC3)nc2n1-c1ccccc1	-3%	?	>57	42%
Cc1ccc(Cn2ccc(NC(=O)c3cc(-c4ccc(Cl)cc4)on3)n2)cc1	9%	-3%	>57	-10%
COc1cc([C@@H](O)CN)ccc1O	-5%	5%	>57	-3%
COc1ccc(C[C@@H]2NC[C@H](O)[C@H]2OC(C)=O)cc1	4%	?	>11	9%
COc1ccc(NC(=O)Nc2nnc(N3CCC(C)CC3)s2)cc1OC	18%	-1%	>57	4µM*[single pt active]
CCN1CCN(C(=O)c2cc3c(-c4ccc(Cl)cc4)nn(C)c3s2)CC1	9%	5%	>57	155%
CSc1ccc(C2Nc3ccccc3-c3cc(C)nn32)cc1 (stereo unspecified)	2%	13µM*	>57	3%
CCn1cc(C(=O)NCC2CCCO2)c(=O)c2cc(S(=O)(=O)N(C)C)ccc21 (stereo unspecified)	13%	4%	>57	4µM*[single pt active]
O=C1c2cc([N+](=O)[O-])ccc2-c2ccc3c4ccc5c6c(ccc(c7ccc1c2c73)c64)C(=O)c1cc([N+](=O)[O-])ccc1-5	-11%[5.75 µM]	-2%[8 µM]	>57	2.5µM*
CCNc1ncc2nc(-c3cc(F)cc(F)c3)c(=O)n(C[C@H]3CCCO3)c2n1	-2%	?	>57	-1%
CC(C)CN(CCCNC(=O)CC1Oc2ccccc2NC1=O)CC(C)C (stereo unspecified)	-7%	-3%	>57	-10%
O=C(COC(=O)C1CCN(S(=O)(=O)c2cccs2)CC1)c1cc2ccccc2o1	-2%	-8%	>57	10µM*
Oc1ccc(CNc2ccccc2)c2cccnc12	20%	5%	15*	13µM*[single pt active]
Cc1cc(=O)n2nc(N3CCC(C(=O)NC4CCCc5ccccc54)CC3)sc2n1 (stereo unspecified)	15%	5%	>57	65%
CCCn1c(C)nc2c(Nc3ccccc3)nc(C)nc21	16%	1%	nt	25%
N#Cc1sc2nc3c(c(-c4ccco4)c2c1N)CCCC3	10%	-14%	>57	13µM*[single pt active]
CCOc1ccccc1NC1c2ccccc2C(=O)N1c1ccc(C)cn1 (stereo unspecified)	13%	-26%	>57	-3%
CCCCCCCCCCCCC/C=C\[C@@H](O)[C@H](CO)NC(C)=O	-9%	16µM*	>57	81%
C[C@H]1C(=O)O[C@H]2CCN3CC=C(COC(=O)[C@](C)(O)[C@@]1(C)O)[C@H]23	-2%	3%	>57	-5%
NC(=O)c1cc(Cl)cn(-c2ccccc2)c1=O	13%	-3%	>57	3.2µM*[single pt active]
CCN(CC)CCNC(=O)c1ccc(CS(=O)(=O)c2ccc(Br)cc2)o1	9%	-26%	>57	3.2µM*[single pt active]
Cc1cc(C(=O)CN2CC(C)OC(C)C2)c(C)n1-c1ccccc1 (stereo unspecified)	13%	7%	>57	4µM*[single pt active]
COc1ccc(-c2cc(=O)c3c(O)cc(O)cc3o2)cc1	-5%[12.8 µM]	-5%[3.58 µM]	>57	-20%[12.8 µM]
c1ccc(N2CCN(c3ncnc4c3oc3ccccc34)CC2)cc1	0%	16µM*	>57	12%
CCc1ncc(C(O)c2cccc(OC)c2OC)n1C (stereo unspecified)	-6%	1%	>57	-13%
CN(C)CCNC(=O)c1cc2c(=O)n(C)c3ccccc3c2n1C	14%	13µM*	>57	?
